From PubChem BioAssay (Tox21)
Where “and” joins values, the source holds several entries; their conditions need not be identical. Equal values may be shown once. Inconclusive results are not listed. Where a structure was tested more than once in an assay, its records may differ in their call. Calls of active or inactive are those of the source. Calls follow the shape of the dose curve; as a rule, active = well fitted inhibition curve with a large enough effect in the repeat runs; inconclusive = weak or mixed curves, or effect the other way; inactive = no such curve, though single readings can be large or run the other way.
% is scaled to controls: 0 for no effect and ±100 for the full control effect; potency is read from the fitted curve at half-maximal effect.

Each compound was assayed against Nuclear receptor subfamily 1 group I member 3 (Homo sapiens) (UniProt Q14994) (assay: qHTS assay to identify small molecule antagonists of the constitutive androstane receptor (CAR) signaling pathway (AID 1224838;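 also: HepG2 cells stably expressing hCAR with CYP2B6 luciferase reporter stimulated by CITCO; nearly all actives have a fitted effect of over 40% in size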)). Conditions: HepG2-CYP2B6-hCAR luciferase, CITCO-stimulated, 24 h; series mostly up to 92.4 µM; activity, negative = inhibition: at the top concentration.
Chain of Nuclear receptor subfamily 1 group I member 3 (Homo sapiens) (Q14994 whole entry, looked up): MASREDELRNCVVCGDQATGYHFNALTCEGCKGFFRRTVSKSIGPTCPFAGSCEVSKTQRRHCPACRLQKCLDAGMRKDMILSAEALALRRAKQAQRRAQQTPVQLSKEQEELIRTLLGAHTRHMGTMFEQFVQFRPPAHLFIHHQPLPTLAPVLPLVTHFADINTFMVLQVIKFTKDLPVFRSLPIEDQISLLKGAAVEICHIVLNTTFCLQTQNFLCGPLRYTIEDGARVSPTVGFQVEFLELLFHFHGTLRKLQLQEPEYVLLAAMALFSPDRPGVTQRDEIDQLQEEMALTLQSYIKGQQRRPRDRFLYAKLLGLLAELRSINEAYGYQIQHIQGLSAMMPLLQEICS
Text: U.S. Tox21 Program National Center for Advancing Translational Sciences [NCATS] NIH Chemical Genomics Center [NCGC] U.S. Environmental Protection Agency [EPA] National Institutes of Environmental Health Sciences [NIEHS] National Toxicology Program [NTP] U.S. Food and Drug Administration [FDA] Tox21 Assay Overview: The constitutive androstane receptor (CAR) is a nuclear receptor which regulates multiple drug metabolizing enzymes (DMEs) and transporters. Activating CAR will generally increase the transcription and subsequent translation of CYP2B6 and CYP3A4. These two DMEs represent about 50% of the drug metabolizing potential in the body. When CAR is deactivated, the metabolizing potential in the body will decrease, subsequently increasing the toxicity in the body or lowering the therapeutic potential of a pro-drug. Recently, there have also been studies performed indicating CARs role in energy metabolism and cancer therapy. Therefore, inhibiting CARs activity could have a potential effect on diabetes and cancer. Identifying environmental toxins and compounds which modulate CAR, through the use of the Tox21 10K compound collection, will be an important step in determining the toxicity and potential therapeutic effects these factors will have on the human body.
Tox21 Assay Protocol Summary: A double-stable (hCAR and CYP2B6-2.2kb) transfected cell line, derived from human hepatoma (HepG2) cells, was utilized for the duration of the quantitative high-throughput screens. The HepG2-CYP2B6-hCAR cells suspended in DMEM culture medium supplemented with 10% FBS, 5 ug/mL blasticidin, 0.5 mg/mL geneticin, 100 U/mL penicillin and 100 ug/mL streptomycin were dispensed at 2500 cells/4 uL/well in 1536-well white solid bottom plates using a Multidrop Combi. After the assay plates were incubated at 37 C/5% CO2 for 4 hrs, 23 nL of compounds at 15 concentrations (from 5-48 columns) or positive control (from 1 to 4 columns) were transferred to the assay plates using a Pintool station. One uL of CITCO, was added using a Flying Reagent Dispenser to generate a final concentration of 50 nM CITCO inside each well. After a 24 hr incubation period at 37 C/5% CO2, four uL of ONE-Glo reagent was added into the assay plates using a Flying Reagent Dispenser. After a 30 min incubation period at room temperature, the luminescence intensity in the assay plates was measured using a ViewLux plate reader.
O=[N+]([O-])/C=C/c1ccccc1 was tested, and the Potency was 24.7 µM (active) and 24.3 µM (active).
CCCCCCCCCCCCCCCl was tested, and the “activity, negative = inhibition” value was -4.41% (inactive).
O=C(Cc1ccccc1)c1ccccc1 was tested, and the “activity, negative = inhibition” value was 58.7% (inactive).
C=C(Cl)Cl was tested, and the “activity, negative = inhibition” value was 0.27% (inactive).
With CCCN(CCOc1c(Cl)cc(Cl)cc1Cl)C(=O)n1ccnc1 the Potency was “inactive”.
With CCC(C)(C)c1ccc(O)c(C(C)(C)CC)c1 the Potency was 60.4 µM (active).
For CN(C)c1ccc(N=O)cc1, the Potency was 43.4 µM (active) and 43.3 µM (active).
With O=S(=O)(Cl)Cl the “activity, negative = inhibition” value was -1.42% (inactive).
NCCc1cc(O)c(O)cc1O was tested, and the “activity, negative = inhibition” value was -26.9% [at 42.5 µM] (inactive).
In the case of CCOC(=O)c1cncn1C(C)c1ccccc1 (stereo not given), the “activity, negative = inhibition” value is reported as 65.9% [at 42.5 µM] (inactive).
For Cc1nnc(-c2ccccc2)c(=O)n1N, the “activity, negative = inhibition” value was 14.4% (inactive).
In the case of Cc1ncc(C[n+]2csc(CCO)c2C)c(N)n1, the “activity, negative = inhibition” value is reported as 3.35% (inactive).
For O=C=NC1CCCCC1, the “activity, negative = inhibition” value was 44.4% (inactive).
In the case of Clc1ccccc1, the “activity, negative = inhibition” value is reported as 18.6% (inactive).
With CN(C1CCCCC1)C1CCCCC1 the “activity, negative = inhibition” value was -1.78% (inactive).
For CC(=O)NNc1ccccc1, the “activity, negative = inhibition” value was 21.1% (inactive).
For SCc1ccccc1, the “activity, negative = inhibition” value was 15.3% (inactive).
In the case of CC(C)(C)c1ccc(CCOc2ncnc3ccccc23)cc1, the “activity, negative = inhibition” value is reported as -6.27% (inactive).
For CCCCCCCCCCCCN(C)C, the “activity, negative = inhibition” value was -3.01% (inactive).
For C[C@H]1O[C@H](OC2[C@@H](O)[C@@H](O)C(O)[C@H](O)[C@H]2O)[C@@H](N)C[C@@H]1N=C(N)C(=O)O (stereo not given in full), the “activity, negative = inhibition” value was 2.94% (inactive).
For C[CH2][Hg][S]c1ccccc1C(=O)O, the Potency was 12.2 µM (active) and 6.68 µM (active).
O=[N+]([O-])c1cc(Cl)c(Cl)cc1Cl was tested, and the “activity, negative = inhibition” value was 31.7% (inactive).
For CCOc1cccc(C2(N3CCN(c4ccccc4)CC3)CCC(C)CC2)c1 (stereo not given), the “activity, negative = inhibition” value was 53.1% (inactive).
With CC(C)c1ccc(OP(=O)(Oc2ccc(C(C)C)cc2)Oc2ccc(C(C)C)cc2)cc1 the Potency was “inactive”.
With CCOP(=S)(S)OCC the “activity, negative = inhibition” value was -0.959% (inactive).
With Nc1cccc2ccccc12 the Potency was “inactive”.
In the case of Cc1nc2ccccc2c(=O)n1-c1ccccc1Cl, the “activity, negative = inhibition” value is reported as 69.9% (inactive).
C=CCc1ccc(OC(=O)Cc2ccccc2)c(OC)c1 was tested, and the “activity, negative = inhibition” value was 25.9% (inactive).
CCCCOC(=O)CCC(=O)OCCCC was tested, and the “activity, negative = inhibition” value was -4.49% (inactive).
With CNC(=O)Oc1cccc(N=CN(C)C)c1 the “activity, negative = inhibition” value was 20.5% (inactive).
O=C1CC[C@@]2(O)[C@H]3Cc4ccc(O)c5c4[C@@]2(CCN3CC2CC2)[C@H]1O5 was tested, and the “activity, negative = inhibition” value was -19.8% [at 42.5 µM] (inactive).
CC(C)CCCCCCCOC(=O)c1ccccc1C(=O)OCCCCCCCC(C)C was tested, and the “activity, negative = inhibition” value was -4.54% (inactive).
In the case of CC(C)CCON=O, the “activity, negative = inhibition” value is reported as -3.41% (inactive).
In the case of CCCN(CCC)c1c([N+](=O)[O-])cc(C(C)C)cc1[N+](=O)[O-], the Potency is reported as “inactive and 1 nM (active)”.
In the case of O=C(O)c1cc(I)cc(I)c1I, the “activity, negative = inhibition” value is reported as -0.633% (inactive).
CC[N+]1(CCOC(=O)C(O)(c2ccccc2)c2ccccc2)CCCCC1 was tested, and the “activity, negative = inhibition” value was -7.99% [at 42.5 µM] (inactive).
C[C@]12C=CC3=C4CCC(=O)C=C4CC[C@H]3[C@@H]1CC[C@@H]2O was tested, and the Potency was “inactive”.
For CC(C)(C)NCC(O)c1ccccc1Cl (stereo not given), the “activity, negative = inhibition” value was 5.39% [at 42.5 µM] (inactive).
O=C(N/N=C/c1ccc([N+](=O)[O-])o1)c1cc([N+](=O)[O-])cc([N+](=O)[O-])c1O was tested, and the “activity, negative = inhibition” value was 139% [at 42.5 µM] (inactive).
With C=CCN1C[C@H](C)N([C@H](c2ccc(C(=O)N(CC)CC)cc2)c2cccc(OC)c2)C[C@H]1C the “activity, negative = inhibition” value was -19.2% [at 42.5 µM] (inactive).
